# In all, about 140,000 sequences were measured (“enrichment ratio after two sorts for PhoP signalling”: median about 0, highest 2% from about 11 on). This is one part of a sample in which the highest values are shown more often than they occur.
# B1: PhoQ; a variant is named by its letters at X, in order, P23837 (parent)
# chain: MKKLLRLFFPLSLRVRFLLATAAVVLVLSLAYGMVALIGYSVSFDKTTFRLLRGESNLFYTLAKWENNKLHVELPENIDKQSPTMTLIYDENGQLLWAQRDVPWLMKMIQPDWLKSNGFHEIEADVNDTSLLLSGDHSIQQQLQEVREDDDDAEMTHSVAVNVYPATSRMPKLTIVVVDTIPVELKSSYMVWSWFIYVLSANLLLVIPLLWVAAWWSLRPIEALAKEVRELEEHNRELLNPATTRELTSLVRNLNRLLKSERERYDKYRTTLTDLTHSLKTPLXXLQXXLRSLRSEKMSVSDAEPVMLEQISRISQQIGYYLHRASMRGGTLLSRELHPVAPLLDNLTSALNKVYQRKGVNISLDISPEISFVGEQNDFVEVMGNVLDNACKYCLEFVEISARQTDEHLYIVVEDDGPGIPLSKREVIFDRGQRVDTLRPGQGVGLAVAREITEQYEGKIVAGESMLGGARMEVIFGRQHSAPKDE
# Variants of: B1
# Assay: enrichment ratio after two sorts for PhoP signalling (ratio (wild type AVST 3.29)); higher = more functional
# Conditions: with PhoP (E. coli)
row,Variant,enrichment ratio
1,YEQT,≤ 0.25
2,LCHM,≤ 0.25
3,MVGN,10.6
4,IKTK,≤ 0.25
5,MGWM,21
6,MGDM,≤ 0.25
7,MGGM,9.49
8,KATF,≤ 0.25
9,LLTF,≤ 0.25
10,KYTF,≤ 0.25
11,SATF,11.2
12,LNTF,≤ 0.25
13,SNTF,12.1
14,SLTF,12.2
15,WLTF,≤ 0.25
16,SSTF,7.3
17,SRTF,≤ 0.25
18,SITF,11.8
19,NATF,≤ 0.25
20,LNWL,≤ 0.25
21,ERPG,≤ 0.25
22,NYCA,≤ 0.25
23,IDCL,≤ 0.25
24,VING,≤ 0.25
25,WSTV,≤ 0.25
26,TVQL,16.7

row,Variant,enrichment ratio
1,TSQL,14
2,NVQL,≤ 0.25
3,SPQL,≤ 0.25
4,DWQL,≤ 0.25
5,LAQL,≤ 0.25
6,TMQL,12.8
7,MMQL,≤ 0.25
8,HAQL,≤ 0.25
9,NMQL,≤ 0.25
10,TQQL,11.6
11,KSQL,≤ 0.25
12,NGLW,≤ 0.25
13,YAWN,≤ 0.25
14,QRCA,≤ 0.25
15,FANK,≤ 0.25
16,PWMR,≤ 0.25
17,YMPP,≤ 0.25
18,PLMP,≤ 0.25
19,FLRE,≤ 0.25
20,MFVW,≤ 0.25
21,LQNW,≤ 0.25
22,TKQL,23.2
23,NAQL,≤ 0.25
24,TLQL,13
25,MNQL,≤ 0.25
26,LNQL,≤ 0.25

row,Variant,enrichment ratio
1,YAQL,≤ 0.25
2,KAQL,1.07
3,TNQL,12.7
4,KLQL,≤ 0.25
5,WFHV,≤ 0.25
6,AFMF,≤ 0.25
7,WQHR,≤ 0.25
8,AKRK,≤ 0.25
9,NEEV,≤ 0.25
10,TMEI,17.7
11,KMEI,≤ 0.25
12,NMSL,≤ 0.25
13,TMEV,25
14,TMEC,11.9
15,NEEC,≤ 0.25
16,KMEC,≤ 0.25
17,DMEI,≤ 0.25
18,TMFV,0.532
19,TMSL,13.1
20,KMSL,≤ 0.25
21,IVWG,≤ 0.25
22,GKHD,≤ 0.25
23,RMMR,≤ 0.25
24,VNCL,4.33
25,RQDI,≤ 0.25
26,MCGY,≤ 0.25

row,Variant,enrichment ratio
1,MMHL,1.34
2,DMHL,≤ 0.25
3,TMGL,7.75
4,TMEL,15.3
5,TMHL,11.6
6,TMWL,≤ 0.25
7,HEGR,≤ 0.25
8,IMAF,≤ 0.25
9,LWKN,≤ 0.25
10,VRPW,≤ 0.25
11,HNFA,≤ 0.25
12,TPCH,≤ 0.25
13,VYYN,≤ 0.25
14,VLGI,≤ 0.25
15,GLCN,12.8
16,SHCN,13.2
17,GLLN,≤ 0.25
18,CLCN,23.2
19,WLCN,≤ 0.25
20,SLCN,11.5
21,GLCI,9.01
22,SHLN,2.15
23,ELCN,≤ 0.25
24,THCN,4.64
25,CLLN,≤ 0.25
26,STCN,8.56

row,Variant,enrichment ratio
1,VNQW,≤ 0.25
2,HNQK,≤ 0.25
3,YVDP,≤ 0.25
4,RGYW,≤ 0.25
5,TCKY,≤ 0.25
6,NSCN,≤ 0.25
7,KSCN,≤ 0.25
8,SVNL,≤ 0.25
9,SSCN,16.9
10,SILN,8.2
11,SICN,20.7
12,SVLN,7.1
13,FSCN,≤ 0.25
14,SSLN,6.84
15,TSCN,26.6
16,SVCN,19.4
17,KYCN,≤ 0.25
18,KIAC,≤ 0.25
19,GADV,≤ 0.25
20,GNVT,≤ 0.25
21,LQFF,≤ 0.25
22,YIPQ,≤ 0.25
23,LFCN,≤ 0.25
24,RNVA,≤ 0.25
25,IHQN,≤ 0.25
26,VDDC,≤ 0.25

row,Variant,enrichment ratio
1,DQCK,≤ 0.25
2,LVLE,≤ 0.25
3,SCCN,17.1
4,SQCN,10.1
5,VCCN,≤ 0.25
6,LVPD,≤ 0.25
7,TRFL,≤ 0.25
8,DSSW,≤ 0.25
9,EETG,3.69
10,MITR,≤ 0.25
11,SGGY,22.8
12,SGYI,2.6
13,SGNY,≤ 0.25
14,SGWY,≤ 0.25
15,SGAY,15.2
16,SGDY,≤ 0.25
17,MFNP,≤ 0.25
18,RNKF,≤ 0.25
19,GSTI,12.2
20,KSCF,≤ 0.25
21,GSLY,7.32
22,GSWI,≤ 0.25
23,GSHF,≤ 0.25
24,GSCF,11.5
25,MERP,≤ 0.25
26,VWLN,≤ 0.25

row,Variant,enrichment ratio
1,DNMN,≤ 0.25
2,AIMK,≤ 0.25
3,AALK,12
4,NAMK,≤ 0.25
5,ATLK,17
6,AAAT,≤ 0.25
7,YTLK,≤ 0.25
8,AAMK,35.5
9,NALK,≤ 0.25
10,KALK,≤ 0.25
11,ATLA,9.51
12,AALT,11.9
13,AALA,7.36
14,HSVK,≤ 0.25
15,TFLL,3.21
16,PAYK,≤ 0.25
17,PNPY,≤ 0.25
18,GVVL,1.14
19,FWES,≤ 0.25
20,MFHN,≤ 0.25
21,VGKH,≤ 0.25
22,KSAT,≤ 0.25
23,NSAT,≤ 0.25
24,KSNT,≤ 0.25
25,TSNT,11.9
26,TSNW,≤ 0.25

row,Variant,enrichment ratio
1,TSAT,11.6
2,KSNS,≤ 0.25
3,TSNY,8.01
4,TSNS,12.8
5,GLRK,≤ 0.25
6,FLKG,0.285
7,GCSH,≤ 0.25
8,AATM,0.767
9,RWIC,≤ 0.25
10,FLKL,≤ 0.25
11,GICA,11.2
12,GNCA,9.24
13,GNCS,7.94
14,GICS,11.2
15,GICP,≤ 0.25
16,GICI,7.05
17,GNCN,≤ 0.25
18,GILN,10.6
19,GIVG,10.4
20,GNCG,≤ 0.25
21,GICN,13.8
22,GICG,15.9

# Reference: a collection of fitness landscapes (doi:10.1126/science.1257360)
